In PubChem BioAssay AID596 (National Center for Advancing Translational Sciences (NCATS), 2007):
The whole screen tested about 71,000 compounds, of which about 1,400 (2%) were called active. About 3% were inconclusive and are not listed. Shown is part of a subset that was picked to be rich in actives. Unmarked numbers belong to inactive results. The call rests on the fitted dose curve; in most records, active means well fitted curve in the direction sought with a large enough effect; inconclusive means small, poorly fitted or top-dose-only effect; inactive means no such curve, though single readings can be large or run the other way.

molecular target: Microtubule-associated protein tau (Homo sapiens) (UniProt P10636); assay: qHTS Assay for Tau Filament Binding; settings: recombinant tau filaments, thioflavin S fluorescence, 15 h, filaments grown with octadecylsulfate alongside compound; series mostly up to 57.1 µM; activity change, negative = inhibition: at the top concentration;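 further: actives lower thioflavin S fluorescence by blocking filaments or displacing dye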
Text: NIH Molecular Libraries Screening Centers Network [MLSCN]
NIH Chemical Genomics Center [NCGC]
Assay Provider: Jeffrey A. Kuret, Ohio State University
Tau monomers form filaments in vitro in the presence of anionic detergents or fatty acids. The dye Thioflavine S (ThS) binds to tau filaments and upon binding, increases in fluorescence several fold. Small molecules that displace ThS binding or prevent filament binding are identified by a reduction in ThS fluorescence. This assay used histidine-tagged, recombinant human tau protein containing the products of exons 2, 3, and 10 that was provided by Jeff Kuret, Ohio State University. To form filaments, 1 uM tau was incubated with 30 uM sodium octadecylsulfate (ODS) in reagent buffer (10 uM thioflavine S, 5 mM 1,4-dithioerythreitol (DTT), 100 mM sodium chloride, 10 mM HEPES pH 7.4) for 15 hrs at 37 C.
NCGC Assay Protocol Summary:
Assay Steps. Two uL/well of 2 uM tau in reagent buffer (10 uM thioflavine S, 5 mM DTT, 100 mM sodium chloride, 10 mM HEPES pH 7.4) was dispensed into solid black 1536-well plates. Twenty-three nL compound was transferred to the assay plate after which 2 uL/well of 60 uM ODS in reagent buffer was dispensed for a final assay volume of 4 uL /well. Following 15 hours of incubation at 37 C, fluorescence was detected by an Envision (Perkin Elmer) using 450/8 nm excitation and 510/23 nm emission.
Keywords: NIH Roadmap, MLSCN, MLI, MLSMR, qHTS, NCGC, Alzheimer's disease, Neurofibrillary lesions, tau, tubulin assembly, microtubule stability, cytoskeletal integrity, fibrillization, thioflavin dyes, Amyloidgenic
On the % scale 0 is the no-effect control and ±100 the full control effect; potency means the concentration at half of the fitted maximal effect.

Sequence of Microtubule-associated protein tau (Homo sapiens) (P10636 whole entry, looked up): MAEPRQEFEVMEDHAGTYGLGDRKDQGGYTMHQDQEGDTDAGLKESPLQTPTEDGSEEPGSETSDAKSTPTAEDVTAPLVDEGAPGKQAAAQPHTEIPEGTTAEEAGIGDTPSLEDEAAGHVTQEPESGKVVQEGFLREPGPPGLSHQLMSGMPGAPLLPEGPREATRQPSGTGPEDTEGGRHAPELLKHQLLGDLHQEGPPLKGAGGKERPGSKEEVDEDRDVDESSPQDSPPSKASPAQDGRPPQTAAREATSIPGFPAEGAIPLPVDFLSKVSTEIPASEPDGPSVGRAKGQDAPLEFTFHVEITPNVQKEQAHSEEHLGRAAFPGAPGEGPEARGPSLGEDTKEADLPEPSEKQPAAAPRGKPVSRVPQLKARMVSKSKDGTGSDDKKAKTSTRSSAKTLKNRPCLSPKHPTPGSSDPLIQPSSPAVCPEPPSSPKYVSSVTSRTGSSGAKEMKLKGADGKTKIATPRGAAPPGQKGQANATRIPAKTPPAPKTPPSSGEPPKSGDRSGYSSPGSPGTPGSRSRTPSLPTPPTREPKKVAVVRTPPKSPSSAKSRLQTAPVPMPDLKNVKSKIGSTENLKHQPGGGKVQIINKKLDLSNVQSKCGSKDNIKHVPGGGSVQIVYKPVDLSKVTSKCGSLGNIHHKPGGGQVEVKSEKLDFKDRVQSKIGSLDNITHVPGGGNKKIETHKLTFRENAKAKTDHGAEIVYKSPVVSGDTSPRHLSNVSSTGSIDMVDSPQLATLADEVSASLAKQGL

Structure (SMILES) | Potency | activity change, negative = inhibition
COc1ccccc1NC(=O)C1=C(C)NC2=C(C(=O)CCC2)C1c1ccc(C)o1 (stereo not given) | – | 0.5%
C[C@H](CCC(=O)O)[C@H]1CC[C@@H]2[C@H]3CC[C@H]4C[C@H](O)CC[C@@]4(C)[C@@H]3CC[C@@]21C | – | 11.3% [at 11.4 µM]
CCCc1cc(=O)[nH]c(SCc2ccc(C#N)cc2)n1 | – | 2.2%
COc1cccc(-c2nc3cc(C)ccc3o2)c1 | – | -7.9%
CCNc1ncc2ncc(=O)n(CCc3ccccc3)c2n1 | – | 13.6%
CO[C@@H]1/C=C\O[C@]2(C)Oc3c(C)c(O)c4c(O)c(c(CN(C)C)c(O)c4c3C2=O)NC(=O)/C(C)=C\C=C[C@@H](C)[C@@H](O)[C@H](C)[C@@H](O)[C@H](C)[C@H](OC(C)=O)[C@@H]1C | – | 3.4% [at 11.4 µM]
CCc1ccc(N(CC)c2ncnc3nc[nH]c23)cc1 | – | 14.7%
COc1ccc(S(=O)(=O)Nc2ccc3c(c2)OCO3)cc1Cl | 20 µM (active) | –
Clc1cccc(-c2nc3nc4ccccc4nc3n2Cc2ccco2)c1 | 15.8 µM (active) | –
N/C(=N\c1nc2ccccc2o1)NC(=O)C(Cc1ccccc1)N1C(=O)c2ccccc2C1=O (stereo not given) | 12.6 µM (active) | –
CCOc1cc(N2CCOCC2)c(OCC)cc1NC(=O)COc1cccc2cccnc12 | 25.1 µM (active) | –
COc1ccc(Cc2nnc(NS(=O)(=O)Cc3ccccc3)s2)cc1 | – | -0.8%
CNc1nc(-c2ccccc2OC)nc2ccccc12 | 12.6 µM (active) | –
O=c1c(-c2cccs2)nc2cnc(Oc3ccccc3)nc2n1-c1ccccc1 | – | 47.6%
CNC(=O)C1(C)C=CC2(CCCCC2)N1C(C)=O (stereo not given) | – | -0.4%
COc1ccc(-c2n[nH]c(C)c2-c2ccc(OC)c(OC)c2)c(O)c1 | – | 1.1%
c1ccc2c(Nc3ccncc3)nc(-c3ccoc3)nc2c1 | 7.94 µM (active) | –
CN(C(=O)COc1nnc(-c2cccs2)c(-c2cccs2)n1)c1ccccc1 | 25.1 µM (active) | –
O=Cc1c(Cl)cccc1Cl | – | 4.8%
CCSc1ncnc2c(C#N)c3n(c12)CCCCC3 | – | 11.1%
COc1cc(Br)cc(/C=N/c2ncn[nH]2)c1O | 1.58 µM (active) | –
Cc1ccccc1NC(=O)c1ccccc1 | – | 0.4%
Cc1ccc(Nc2cc(=O)n(C3CCCCC3)c(=O)[nH]2)cc1C | – | 120%
O=C1C(=O)N(CCN2CCOCC2)C(c2ccccn2)/C1=C(/O)c1ccc(Cl)cc1 (stereo not given) | – | 64.6%

Structure (SMILES) | Potency | activity change, negative = inhibition
CCNC(=S)NCC | – | -11.9%
COc1ccc(CNC(=O)c2cc3c(=O)n4ccccc4nc3n(CC3CCCO3)c2=N)cc1 (stereo not given) | 2.51 µM (active) | –
COCCn1c(=O)c(-c2cc(F)cc(F)c2)nc2cnc(N3CCNCC3)nc21 | 3.16 µM (active) | –
COc1ccccc1-c1cc(NCc2cccs2)ncn1 | – | -0.6%
CCCn1c(SCC(N)=O)nnc1C(C)C | – | 2.8%
Brc1ccc(OCCn2ccnc2)cc1 | – | -24.1%
CC(C)CSC[C@@H]1O[C@H](n2cnc3c(N)nccc32)[C@H](O)[C@@H]1O | – | -0.6% [at 11.4 µM]
NC1(C(=O)OCc2ccccc2)CCCC1 | – | 6.1% [at 11.4 µM]
CCCC(=O)Nc1ccc2c(c1)nc1n2CCSC1 | – | -16.2%
CC(C)OCCCNc1nc2c(c(=O)n(Cc3ccccc3F)c(=O)n2C)n1C | – | 8.7%
CC1(CCC(=O)OC2CCCCC2)OCCO1 | – | -1.1% [at 11.4 µM]
O=C(c1cnccn1)N1CCC2(CCN(Cc3cc(C(F)(F)F)cc(C(F)(F)F)c3)CC2)CC1 | – | -9.4%
N#Cc1c(N)sc2c1CCN(C(=O)OCc1ccccc1)C2 | 15.8 µM (active) | –
CCCCn1c(SCC(=O)NCC2CCCO2)nc2ccc(N3CCOCC3)cc2c1=O (stereo not given) | 15.8 µM (active) | –
O=C1c2ccccc2C(O)N1Cc1ccccc1 (stereo not given) | – | 2.9%
Cc1ccc(-n2c(N)c(C(=O)N3CCOCC3)sc2=S)c(C)c1 | – | -6.7%
COc1ccc(CCn2c(=N)c(C(=O)NCc3ccco3)cc3c(=O)n4cccc(C)c4nc32)cc1 | 2 µM (active) | –
O=C(C(Cc1ccccc1)n1cccc1)N1CCN(C2CCCCC2)CC1 (stereo not given) | – | -11.5%
COC(=O)c1cnn2c(C(F)(F)F)cc(-c3ccco3)nc12 | 15.8 µM (active) | –
N#Cc1ccc(COC(=O)Cn2nnc(-c3ccccc3)n2)cc1 | – | -11.5%
CCN(CC)CCN1C(=O)C(=O)/C(=C(/O)c2ccc(OC)c(OC)c2)C1c1ccccn1 (stereo not given) | 20 µM (active) | –
Oc1ccc(O)c2c(O)cccc12 | 5.01 µM (active) | –
CC(=O)N1CCN(c2ccc(NCc3ccc(C(C)C)cc3)cc2)CC1 | 25.1 µM (active) | –
CC(=O)OCC(COC(C)=O)OC(C)=O | – | -6.1%

Structure (SMILES) | Potency | activity change, negative = inhibition
CN1CCN(c2ncc3nc(-c4ccc(Cl)cc4)c(=O)n(-c4ccccc4)c3n2)CC1 | – | 220%
Cc1ccc(/C(=C/CN2CCCC2)c2ccccn2)cc1 | inactive | –
CCCCN(C)C(=O)c1ccc2c(c1)N(CC)C(=O)c1ccccc1S2(=O)=O | – | 5.4%
CC(C)CO | – | -6.5%
O=C(CSc1nc2[nH]ncc2c(=O)n1-c1ccccc1)N1CCCc2ccccc21 | – | 13.4%
c1cnn(-c2cc(N3CCOCC3)ncn2)c1 | – | -1.2%
CC(Cc1ccccc1)C(=O)N(C)Cc1ccccc1 (stereo not given) | – | -18.4%
COC(=O)C1(C)C=CC2(CCCCC2)N1C(C)=O (stereo not given) | – | -2.6%
COc1cc([C@H]2c3cc4c(cc3[C@@H](O[C@@H]3O[C@H]5CO[C@@H](C)O[C@]5(O)C[C@H]3O)[C@@H]3COC(=O)[C@H]23)OCO4)cc(OC)c1O | – | 0.5%
COc1ccc(NC(=O)c2ccc(OC)cc2)cc1 | – | 8.2%
COC(=O)c1ccc(C(NC(=O)OCc2ccccc2)/C(C)=C/[C@@H](C)C(=O)NCc2cc(C)on2)cc1 (stereo not given in full) | – | -4.6%
O=C(NCCN1CCOCC1)[C@H](Cc1ccccc1)N1C(=O)c2ccccc2C1=O | – | -0.8%
CCc1ccc(CCC(=O)Nc2ccc(S(N)(=O)=O)cc2)o1 | – | -6.1%
O=C1C(c2[nH]c3ccccc3c2O)=Nc2ccccc21 | – | -20%
Cc1nn(C(=O)c2ccoc2C)c(N)c1-c1ccccc1 | – | -16.2%
C/C(CC(O)(/C=N/O)c1ccccc1)=N\O (stereo not given) | – | -19.4%
CC(=O)CC(C)C | – | -8.5%
COc1cccc(Cn2c(=O)c(C)nc3cnc(Oc4ccccc4)nc32)c1 | – | -14.4%
Cn1cccc1C(=O)N1CCC2(CC1)CN(c1cccc(-c3ccccc3)c1)C2 | – | -8.2%
COC(=O)[C@@]1(Cc2ccc(F)cc2)[C@@H]2[C@@H](CC(=O)[C@H]2CC(=O)C(=O)N2CCCC2)CN1C(=O)c1ccccc1 | – | -4.8%
CC(=O)OCCC(C)C | – | -0.1%
CCc1c(C)nc2ncnn2c1N1CCC(C(=O)NCc2ccc3c(c2)OCO3)CC1 | – | 6.8%
